About 3,000 (1%) of roughly 290,000 compounds were called active. Cut-off read from the data, not from the text of the source: active = inhibition mostly above about 36% (no sharp cut-off); inactive = mostly below about 34%. The full list was thinned out, with actives kept by preference.

For this assay, the target named is T1, Nucleotide-binding oligomerization domain-containing protein 1, Homo sapiens (UniProt Q9Y239).
T1 sequence (whole entry): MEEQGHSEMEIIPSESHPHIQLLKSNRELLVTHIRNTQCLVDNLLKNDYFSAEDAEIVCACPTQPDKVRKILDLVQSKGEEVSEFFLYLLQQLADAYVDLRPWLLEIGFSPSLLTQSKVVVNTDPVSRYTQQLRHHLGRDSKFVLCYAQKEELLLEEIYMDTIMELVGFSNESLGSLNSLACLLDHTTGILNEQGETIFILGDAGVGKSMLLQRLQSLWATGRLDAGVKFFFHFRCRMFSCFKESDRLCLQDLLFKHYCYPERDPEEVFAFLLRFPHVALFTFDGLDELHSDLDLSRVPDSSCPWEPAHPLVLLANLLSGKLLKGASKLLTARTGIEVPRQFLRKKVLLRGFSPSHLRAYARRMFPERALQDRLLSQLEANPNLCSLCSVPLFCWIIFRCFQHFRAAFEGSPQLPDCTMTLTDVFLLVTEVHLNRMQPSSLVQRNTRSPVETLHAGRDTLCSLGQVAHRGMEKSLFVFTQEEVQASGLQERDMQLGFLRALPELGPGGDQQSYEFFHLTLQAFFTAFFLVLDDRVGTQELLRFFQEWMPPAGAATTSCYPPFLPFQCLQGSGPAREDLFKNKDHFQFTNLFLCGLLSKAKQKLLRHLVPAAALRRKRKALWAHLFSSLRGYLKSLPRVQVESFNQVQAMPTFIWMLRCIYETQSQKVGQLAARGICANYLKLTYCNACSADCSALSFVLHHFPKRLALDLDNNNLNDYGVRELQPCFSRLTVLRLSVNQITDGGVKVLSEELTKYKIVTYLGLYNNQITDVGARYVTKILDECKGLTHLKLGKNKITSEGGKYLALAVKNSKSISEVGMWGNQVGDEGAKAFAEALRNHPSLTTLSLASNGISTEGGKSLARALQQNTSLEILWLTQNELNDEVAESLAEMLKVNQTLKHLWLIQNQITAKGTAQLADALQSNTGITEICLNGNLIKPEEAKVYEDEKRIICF
Kind of assay: inhibition of NOD1-driven NF-kB reporter – cell-based, luminescence, uHTS, primary screen (AID 1578).
For the compound `Cc1cc(C)c(C)c(S(=O)(=O)N2CCN(c3ncnc4sc(C)c(C)c34)CC2)c1C`, the compound was classed as active.

`CC1=C(CO)C(=O)OC([C@@H](C)C2CC[C@H]3C4C[C@H]5O[C@]56[C@@H](O)C=CC(=O)[C@]6(C)C4CC[C@]23C)C1` (some centres not stated): the compound was classed as active.

Consider `O=C(OCn1ncc(Br)c(Br)c1=O)c1ccccc1Cl`, for which the outcome was active.

As to `O=c1c2c(nc3c(-c4cccc(Br)c4)c[nH]n13)CCCC2`, the compound was called active.

On to `CCc1c(C)sc2nc(C(C)C)nc(SCC(=O)N3CCc4ccccc4C3)c12`, for which the result was active.

For `COC(CN(C(=O)CCl)C(C(=O)NC1CCCCC1)c1ccccc1C)OC` (configuration not stated), the call was active.

Turning to `COc1ccc2cc3c(N)nn(C(=O)Cc4c[nH]c5ccccc45)c3nc2c1`, the compound was classed as active.

On to `OCCCNc1nccc(-c2cc(Nc3cccc(Cl)c3)ncn2)n1`, for which the compound was classed as active.

Take `CCOc1ccc(/C=C/C(O)=C2/C(=O)N(C)C3(C)CC2c2ccccc2O3)cc1OC` (configuration not stated): the outcome was active.

For `O=C(Nc1ccccc1C(=O)Nc1nnc(C(F)(F)F)s1)c1ccccc1Cl`, the compound was called active.

On to `Cc1ccc(C(=O)NC(=C(Cl)Cl)S(=O)(=O)c2ccccc2)cc1`, for which the outcome was active.

Regarding `Cc1cc(Br)ccc1SCC(=O)OC/C(O)=C(\C#N)c1nc2ccccc2[nH]1`, the compound was classed as active.

With `C=CCn1nc([N+](=O)[O-])nc1Sc1cccc2cccnc12`, the result was active.

`O=C(CCl)N(c1ccccc1)c1ccccc1`: the outcome was active.

As to `Cc1ccc2c(C(=O)CCl)c(C)[nH]c2c1`, the outcome was active.

For `COc1ccc(NC(=O)Cn2nnc(-c3ccccc3NS(=O)(=O)c3ccc(OC)cc3)n2)cc1`, the outcome was active.

As to `O=[N+]([O-])c1cccc(NC(=S)Nc2nc(-c3ccc(Cl)cc3Cl)cs2)c1`, the compound was called active.

For `COc1ccc2cc3c(N)nn(C(=O)c4cccc([N+](=O)[O-])c4)c3nc2c1`, the call was active.

As to `Cc1cc(C)cc(NC(=O)CSc2nnc(Cc3cccn3C)n2-c2ccc(F)cc2)c1`, the call was active.

Turning to `O=[N+]([O-])c1cc(S(=O)(=O)Nc2cccc(C(F)(F)F)c2)ccc1-n1nnc2ccccc21`, the compound was classed as active.

`CCN(CC)S(=O)(=O)c1ccc(C(=O)Nc2ccc(Cc3ccncc3)cc2)cc1`: the compound was classed as active.

On to `Cc1cccc(CS(=O)(=O)c2ncc(Cl)c(C(=O)Nc3nnc(C(C)C)s3)n2)c1`, for which the result was active.

For the compound `COc1ccc2cc3c(N)nn(C(=O)c4ccccc4Cl)c3nc2c1`, the outcome was active.

Regarding `CCOc1ccccc1CNC(=O)Cn1nc(C)c2c(C)n(-c3ccc(C)cc3)nc2c1=O`, the compound was classed as active.

As for `Cc1nc(N2CCC(C(N)=O)CC2)c2c(-c3cccs3)csc2n1`, the compound was called active.

As to `Cc1nnc(SCC(=O)N2CCC(c3noc4ccc(F)cc34)CC2)s1`, the call was active.

Regarding `CCOc1ccc(S(=O)(=O)Nc2cnc3ccccc3c2)cc1`, the compound was called active.

Turning to `Cc1nc2ccc(NS(=O)(=O)c3ccc(F)c(C)c3)cc2[nH]1`, the call was active.

`Cc1ccc(C)c(NC(=O)c2ccccc2NS(=O)(=O)c2cc([N+](=O)[O-])ccc2C)c1`: the outcome was active.

For the compound `COc1nc(Nc2nc3ccccc3c(=O)[nH]2)nc2ccc(C)cc12`, the result was active.

With `CC(=O)c1ccc(N2CCN(C(=S)Nc3ccc(Oc4ccccc4)cc3)CC2)cc1`, the compound was called active.

As for `COc1ccc(NC(=O)/C(Cl)=C(/Cl)S(=O)(=O)Cc2ccccc2)cn1`, the compound was called active.

For the compound `O=C(/C=C/c1ccc2c(c1)OCO2)Nc1nc(-c2ccccc2)cs1`, the outcome was active.

As to `Cc1cccc(C(=O)NNC2=C(C(=O)C(F)(F)F)CCC2)c1O`, the outcome was active.

Turning to `N=C1SCC(=O)N1c1ncc(Cc2cccc(Cl)c2)s1`, the outcome was active.

Consider `c1ccc(CNc2ncnc3ccccc23)cc1`, for which the result was inactive.

For `O=[N+]([O-])c1cc([N+](=O)[O-])c2oc(-c3ccccc3)c(Br)c2c1O`, the compound was classed as active.

Turning to `Cc1cccnc1Nc1nc(-c2ccccn2)cs1`, the call was active.

For the compound `O=C(Oc1c(-c2ccccc2)c(=O)n2c3c(cccc13)CC2)c1ccc(Cl)cc1`, the compound was classed as active.

For the compound `COc1ccc(C(=O)Nc2ccccc2C(=O)N/N=C/c2ccccn2)cc1OC`, the call was active.

For `COc1cc(C)c(Br)cc1S(=O)(=O)NCc1ccncc1`, the call was active.

`CC[C@@]1(O)C(=O)OCc2c1cc1n(c2=O)Cc2cc3c(N)cccc3nc2-1`: the call was active.

Consider `CS(=O)(=O)Nc1ccccc1C(=O)Nc1cc(Cl)cc(Cl)c1`, for which the compound was called active.

With `Br.CCCCCCCCn1ccc(=N)cc1`, the outcome was active.

Consider `O=[N+]([O-])c1ccc(Sc2cccc3cccnc23)c([N+](=O)[O-])c1`, for which the call was active.

In the case of `S=C(Nc1ccc(Cl)c(Cl)c1)NC1CCCCC1`, the outcome was active.

On to `Cc1cccc(CS(=O)(=O)c2ncc(Cl)c(C(=O)Nc3c(C)cccc3C)n2)c1`, for which the result was active.

As to `COc1cccc(N(C(=O)CCl)C(C(=O)NCCc2ccccc2)c2cccs2)c1` (configuration not stated), the result was active.

As to `CN(c1ccccc1)S(=O)(=O)c1cccc(NC(=O)c2cc(=O)c3ccccc3o2)c1`, the call was active.

Regarding `COc1ccc2c(C(=O)CCl)c[nH]c2c1`, the compound was classed as active.

`CC1CCc2c(sc(NC(=O)CSc3ncn[nH]3)c2C#N)C1` (configuration not stated): the call was active.

As to `CC(C)N1C(=O)/C(=C/c2nc3ccccc3c(=O)n2-c2ccccc2)c2ccccc21`, the result was active.

For the compound `COc1ccc(OC)c(NC(=O)CSc2ncnc3c2cnn3-c2ccccc2Cl)c1`, the call was active.

As to `Cc1ccc(Cc2c(C)c(C#N)c3[nH]c4ccccc4n3c2=O)cc1`, the result was active.

`O=C(Nc1ccc(S(=O)(=O)N2CCCCC2)cc1)c1ccc(CN2CCc3ccccc3C2)cc1`: the compound was called active.

Take `O=C(Nc1nc(-c2ccccc2)cs1)c1ccc2c(=O)n3c(nc2c1)CCCCC3`: the result was active.

For `COc1cccc(C(=O)Nc2ccc(Oc3cccc(C(F)(F)F)c3)nc2)c1`, the outcome was active.

As to `O=C(CCl)N(Cc1ccccc1)c1ccccc1`, the compound was called active.

Regarding `COC(=O)Cc1[nH]n(-c2nc3ccccc3s2)c(=O)c1C(C)=Nc1ccc(C)cc1`, the outcome was active.

On to `Cc1cccc(CSc2cccc3cccnc23)c1`, for which the result was active.

In the case of `CCOc1cc(/C=C(/C#N)c2ccc(Cl)cc2)cc(Cl)c1OCC(=O)O`, the result was active.

`CC1CCCCN1c1ncnc(N)c1[N+](=O)[O-]` (configuration not stated): the result was active.

On to `CN(Cc1ccccc1)S(=O)(=O)c1nnc(NC(=O)c2ccc(F)cc2)s1`, for which the outcome was active.

On to `Cn1c(=O)[nH]c(=O)c2c1nc([N+](=O)[O-])n2Cc1ccccc1`, for which the call was active.

For the compound `CC1=C(C(=O)NC2CCCc3c2cnn3-c2ccc(F)cc2F)OCCO1` (configuration not stated), the compound was called active.

Take `COc1cccc(NC(=O)CN(C)CC(=O)Nc2ccc(C)c([N+](=O)[O-])c2)c1`: the compound was called active.

For the compound `O=C(Nc1ccc2nc3n(c(=O)c2c1)CCCCC3)c1c(F)ccc([N+](=O)[O-])c1F`, the compound was called active.

Turning to `COc1ccc(-c2nnc(NC(=O)c3ccc(F)cc3)o2)cc1`, the compound was called active.

Turning to `COc1ccc(-c2nn(-c3ccccc3)cc2/C=N/NC(=O)c2ccc(Br)o2)cc1`, the compound was classed as active.

`O=C(OCn1ncc(Cl)c(Cl)c1=O)c1cccc(C(F)(F)F)c1`: the compound was classed as active.

Consider `Cc1ccc2oc(Nc3nc(-c4ccccc4)cc(=O)[nH]3)nc2c1`, for which the outcome was active.

With `Cc1cccc(-n2c(SCC(=O)N3CCC(C(=O)O)CC3)nc3ccccc3c2=O)c1C`, the compound was classed as active.

These data come from the GenesisPotency data set.
